The values below come from PubChem BioAssay (NCATS).

A short description of experiment [1]: Primary qHTS for inhibitors of SARS-S pseudo-typed particle cell entry (AID 1479145). Further: nearly all actives have a fitted effect of over 45% in size. Further: potency means the concentration at half of the fitted maximal effect. On activity change, negative = inhibition: on the % scale 0 is the no-effect control and ±100 the full control effect. The following applies: outcome: dose series up to 57.1 µM unless noted. (In general: In qHTS, concentration-response curves come from the screen itself.)
Experiment [2] can be described thus: Primary qHTS for Huh7 cytotoxicity: counterscreen for inhibitors of MERS-S pseudotyped particle cell entry (AID 1479147). The settings on record: outcome: dose series up to 57.1 µM unless noted.
A short description of experiment [3]: Primary qHTS for inhibitors of MERS-S pseudo-typed particle cell entry (AID 1479149). Further: nearly all actives have a fitted effect of over 60% in size. On activity change, negative = inhibition: on the % scale 0 is the no-effect control and ±100 the full control effect. The following applies: outcome: dose series up to 57.1 µM unless noted.
Experiment [4] in a line: Primary qHTS for Vero E6 cytotoxicity: counterscreen for inhibitors of SARS-S pseudo-typed particle cell entry (AID 1479150). The following applies: outcome: dose series up to 57.1 µM unless noted.
The target in experiment [5] is Cytochrome P450 2D6 (Homo sapiens) (UniProt P10635). Nature of the experiment: Cytochrome P450 family 2 subfamily D member 6 (CYP2D6) small molecule antagonists: luciferase biochemical (cell-free) qHTS assay (AID 1645840; active means well fitted curve in the direction sought with a large enough effect in the repeat runs; an effect the other way counts as inactive or inconclusive; further: nearly all actives have a fitted effect of over 55% in size; further: potency means the concentration at half of the fitted maximal effect; on activity change, negative = inhibition: on the % scale 0 is the no-effect control and ±100 the full control effect). In a few lines:
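P450-Glo luminescent screen: recombinant CYP2D6 enzyme–proluciferin substrate mix preincubated with compound 10 min at room temperature, then NADPH regeneration added for 1 h at room temperature. Detection reagent added for 20 min; luciferin light read as relative luminescence units.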

In experiment [6] the target is Cytochrome P450 2C9 (Homo sapiens) (UniProt P11712). Briefly: Cytochrome P450 family 2 subfamily C member 9 (CYP2C9) small molecule antagonists: luciferase biochemical (cell-free) qHTS assay (AID 1645842; active means well fitted curve in the direction sought with a large enough effect in the repeat runs; an effect the other way counts as inactive or inconclusive; further: potency means the concentration at half of the fitted maximal effect; nearly all actives have a fitted effect of over 55% in size). In a few lines: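 Luminescence, after 20 min with luciferin detection reagent, reflected CYP2C9 turnover during a 1 h NADPH-driven reaction at 37C. Enzyme-substrate mix contained 0.4% bovine serum albumin and was preincubated with compound 10 min at room temperature.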

The nature of experiment [7]: Cytotoxicity counterscreen for inhibitors of SARS-CoV-2 cell entry (AID 1645845). Further: nearly all actives have a fitted effect of over 50% in size. The following applies: outcome: dose series up to 57.1 µM unless noted. In a few lines: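 Expi293F/hACE2 cells seeded overnight; cpd pin-transferred in DMSO, 1 h preincubation, + media, 48 h 37 C 5% CO2; ATPLite 1step luminescence; normalized to cells and no cells.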
Experiment [8] in a line: Primary qHTS to identify inhibitors of SARS-CoV-2 cell entry (AID 1645846). Further: nearly all actives have a fitted effect of over 45% in size. Further: potency means the concentration at half of the fitted maximal effect. The following applies: SARS-CoV-2 pseudovirus cell entry assay, luminescence. In outline:
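Using luciferase-reporting pseudoviruses carrying Wuhan-Hu-1 spike, the screen tracks entry into stably ACE2-expressing cells over 48 hr. Activity is expressed relative to spike particles versus particles lacking any fusion protein.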

A short description of experiment [9]: Confirmatory qHTS to identify inhibitors of SARS-CoV-2 cell entry (AID 1645844). Further: nearly all actives have a fitted effect of over 45% in size. Further: potency means the concentration at half of the fitted maximal effect. In a few lines: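 HEK293-ACE2 cells (Expi293F stably expressing human ACE2) were pretreated with compounds for 1 hr at 37C, then infected with MLV-based particles carrying Wuhan-Hu-1 spike (C-terminal 19-aa truncation). Luciferase luminescence read after 48 hr; normalized to spike PP (100%) and bald PP (0%).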

Experiment [10] is described as follows: VSVG counterscreen qHTS to identify inhibitors of SARS-CoV-2 cell entry (AID 1645847). Further: nearly all actives have a fitted effect of over 65% in size. Further: potency means the concentration at half of the fitted maximal effect. On activity change, negative = inhibition: on the % scale 0 is the no-effect control and ±100 the full control effect. In outline:
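Entry of VSV-G pseudotyped particles into human ACE2-expressing HEK293 cells was measured by luciferase luminescence 48 h after infection, with compound added 1 h beforehand.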
(The purpose of a counterscreen is to sort out artefacts and off-target activity.)

In experiment [11] the target is Glutathione peroxidase 1 (Homo sapiens) (UniProt P07203). Nature of the experiment: Primary qHTS Assay for Inhibitors of Recombinant Selenoprotein Glutathione Peroxidase 1 (GPX1) (AID 1845191; active means well fitted curve in the direction sought with a large enough effect; an effect the other way counts as inactive or inconclusive; further: nearly all actives have a fitted effect of over 65% in size). In outline: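 Recombinant GPX1 (10 nM final) was preincubated with compound for 30 min at room temperature, then reacted with 1 mM GSH, 0.5 mM CHP, 0.5 mM NADPH and 100 nM glutathione reductase; NADPH fluorescence (340/450 nm) was read at 0 and 15 min.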

The target in experiment [12] is Phospholipid hydroperoxide glutathione peroxidase GPX4 (Homo sapiens) (UniProt P36969). Briefly: Primary qHTS Assay for Inhibitors of Recombinant Selenoprotein Glutathione Peroxidase 4 (GPX4) (AID 1845192; active means well fitted curve in the direction sought with a large enough effect; an effect the other way counts as inactive or inconclusive; further: on the % scale 0 is the no-effect control and ±100 the full control effect; nearly all actives have a fitted effect of over 65% in size). In a few lines:
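GR-coupled readout: 100 nM GR, 1 mM GSH, 0.5 mM NADPH; NADPH fluorescence (ex 340/em 450 nm) read at t=0 and after 15 min RT. GPX4 200 nM, preincubated 30 min with compound; substrate 0.5 mM CHP.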

The mark [13] stands for this setting: activity change, negative = inhibition: at 57.1 µM (top of the series) unless noted, outcome: at 57.1 µM (top of the series) unless noted.

Records with an inconclusive call do not appear. The source made the active and inactive calls. Unless noted, the call rests on the fitted dose curve. Square brackets hold non-standard residues; d marks the D form. Peptide text beside a SMILES is read from it. ξ: configuration not given here. d(hArg(Et2)) = CCN=C(NCC)NCCCC[C@@H](N)C(=O)O; hArg(Et2) = CCN=C(NCC)NCCCC[C@H](N)C(=O)O; Phe(4-Cl) = N[C@@H](Cc1ccc(Cl)cc1)C(=O)O; ξ2Nal = NC(Cc1ccc2ccccc2c1)C(=O)O; 3Pal = N[C@@H](Cc1cccnc1)C(=O)O; ξP = O=C(O)C1CCCN1

Chain of Cytochrome P450 2D6 (Homo sapiens) (P10635 whole entry, looked up): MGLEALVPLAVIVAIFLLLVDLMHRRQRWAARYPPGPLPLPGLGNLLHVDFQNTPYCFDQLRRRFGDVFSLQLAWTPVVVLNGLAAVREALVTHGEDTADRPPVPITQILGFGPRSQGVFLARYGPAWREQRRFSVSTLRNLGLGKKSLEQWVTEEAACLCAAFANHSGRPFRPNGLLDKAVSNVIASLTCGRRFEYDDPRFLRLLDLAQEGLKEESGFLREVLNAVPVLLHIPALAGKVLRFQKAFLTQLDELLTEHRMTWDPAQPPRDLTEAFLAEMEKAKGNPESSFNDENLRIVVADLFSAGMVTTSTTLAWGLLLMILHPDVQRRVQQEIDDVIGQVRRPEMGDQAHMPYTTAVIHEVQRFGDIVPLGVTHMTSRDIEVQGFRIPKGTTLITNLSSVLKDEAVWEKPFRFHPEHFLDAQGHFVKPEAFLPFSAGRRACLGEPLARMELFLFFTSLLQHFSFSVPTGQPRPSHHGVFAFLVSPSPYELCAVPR
Chain of Glutathione peroxidase 1 (Homo sapiens) (P07203 whole entry, looked up): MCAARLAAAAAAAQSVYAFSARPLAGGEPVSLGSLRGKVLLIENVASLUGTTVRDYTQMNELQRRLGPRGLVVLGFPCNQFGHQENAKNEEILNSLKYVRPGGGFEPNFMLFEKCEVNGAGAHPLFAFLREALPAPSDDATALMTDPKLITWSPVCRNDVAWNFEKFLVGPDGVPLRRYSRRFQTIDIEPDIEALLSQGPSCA
Chain of Cytochrome P450 2C9 (Homo sapiens) (P11712 whole entry, looked up): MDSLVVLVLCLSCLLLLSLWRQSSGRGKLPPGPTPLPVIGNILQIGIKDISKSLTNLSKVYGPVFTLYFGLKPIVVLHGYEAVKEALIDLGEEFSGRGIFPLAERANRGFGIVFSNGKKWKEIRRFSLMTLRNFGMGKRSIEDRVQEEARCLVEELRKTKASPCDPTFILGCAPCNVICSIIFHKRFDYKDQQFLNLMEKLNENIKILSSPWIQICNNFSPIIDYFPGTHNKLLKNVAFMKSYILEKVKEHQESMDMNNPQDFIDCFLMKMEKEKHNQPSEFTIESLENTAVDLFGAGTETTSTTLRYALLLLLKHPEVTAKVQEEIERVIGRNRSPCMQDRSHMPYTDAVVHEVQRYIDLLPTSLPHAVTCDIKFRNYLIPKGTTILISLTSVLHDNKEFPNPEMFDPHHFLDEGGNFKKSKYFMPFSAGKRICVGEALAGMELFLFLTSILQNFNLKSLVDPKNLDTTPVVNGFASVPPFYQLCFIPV
Chain of Phospholipid hydroperoxide glutathione peroxidase GPX4 (Homo sapiens) (P36969 whole entry, looked up): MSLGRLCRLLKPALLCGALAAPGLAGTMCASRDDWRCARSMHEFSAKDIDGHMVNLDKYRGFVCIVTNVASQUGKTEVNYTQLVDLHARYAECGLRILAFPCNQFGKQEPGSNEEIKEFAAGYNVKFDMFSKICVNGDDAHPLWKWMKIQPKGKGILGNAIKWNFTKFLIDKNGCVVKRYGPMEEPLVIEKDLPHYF

As for `C[C@]12C[C@@H]3S[C@H]3C[C@@H]1CC[C@H]1[C@H]3CC[C@@H](O)[C@@]3(C)CC[C@@H]12`, the Potency result in experiment [1], in [2], in experiment [3], in experiment [4], in experiment [5] and in experiment [7] was “inactive” in each case. Moreover, the Potency entry in [8] (setting [13]) was “inactive”. Besides, in [6], the Potency was 0.107 µM (active).

On to `Cc1onc(-c2c(F)cccc2Cl)c1C(=O)N[C@@H]1C(=O)N2[C@@H]1SC(C)(C)[C@H]2C(=O)O`, for which the Potency entry in experiment [1], in experiment [2], in experiment [3], in experiment [4] and in experiment [7] was “inactive” throughout.

In the case of `O1[As]2O[As]1O2`, the Potency entry in experiment [1], in experiment [2], in experiment [3], in [4], in experiment [7] and in [11] was “inactive” throughout. In experiment [12], the Potency entry is “inactive”. Besides, the Potency is 19.2 µM (active) in [9] and 15200 nM (active) in [10].

Take `CC(Cc1ccc2c(c1)OCO2)NCC(O)c1ccc(O)c(O)c1` (configuration not stated): the Potency result in [1], in experiment [2], in [3], in experiment [4], in experiment [7] and in experiment [11] was “inactive” each time. The results for the Potency in experiment [5] and in experiment [6] were 674 nM (active) and 15.1 µM (active), respectively.

For the molecule `CCCCC(CC)CCC(CC(C)C)OS(=O)(=O)O` (configuration not stated), the Potency result in experiment [1], in experiment [2], in experiment [3] and in experiment [4] was “inactive” each time.

On to `CCCCCCCCCCCCCCCCCCCCCC(=O)Nc1ccn([C@@H]2O[C@H](CO)[C@@H](O)[C@@H]2O)c(=O)n1`, for which the Potency result in experiment [1], in experiment [2], in experiment [3], in [4], in [9] and in [7] was “inactive” in each case. The Potency result in experiment [10] was “inactive”. Also, the activity change, negative = inhibition in experiment [8] (setting [13]) was -93.7% [at 27.1 µM].

In the case of `CCOC(=O)C=C(C)C=CC[C@@H](C)CCCC(C)C`, the Potency result in [1], in [2], in experiment [3], in [4], in [5] and in experiment [7] was “inactive” each time. Also, the Potency entry in experiment [11] and in [12] was “inactive” throughout. Besides, the Potency in experiment [6] is 10.7 µM (active).

Consider `CCCCc1cc2c(=O)c(C(=O)OC)c[nH]c2cc1OCc1ccccc1`, for which the Potency result in experiment [1], in [2], in experiment [3] and in experiment [4] was “inactive” each time.

On to `C[N+](C)(C)C1CCC(CC2CCC([N+](C)(C)C)CC2)CC1` (configuration not stated), for which the Potency entry in experiment [1], in [2], in experiment [3] and in [4] was “inactive” in each case.

For the molecule `COc1ccc2c(O[C@H]3CC4C(=O)N(C)CCCC/C=C\[C@@H]5C[C@@]5(C(=O)NS(=O)(=O)C5CC5)NC(=O)[C@@H]4C3)cc(-c3nc(C(C)C)cs3)nc2c1C` (some centres not stated), the Potency entry in experiment [1], in [2], in experiment [3] and in [4] was “inactive” each time.

Take `CCCCN=C(N)NC(=N)N`: the outcome in [1], in experiment [2], in experiment [3], in experiment [4], in experiment [7] and in [8] (setting [13]) was “inactive [setting not given]” each time. In experiment [9], the molecule was called inactive.

As for `CNC(=O)c1c(I)c(C(=O)NCC(=O)Nc2c(I)c(C(=O)O)c(I)c(C(=O)NCCO)c2I)c(I)c(N(C)C(C)=O)c1I`, the Potency entry in experiment [1], in experiment [2], in [3], in [4] and in [7] was “inactive” in each case.

Regarding `CCNC(=NCCCC[C@H](NC(=O)[C@H](CC(C)C)NC(=O)[C@@H](CCCCN=C(NCC)NCC)NC(=O)[C@@H](Cc1ccc(O)cc1)NC(=O)[C@@H](CO)NC(=O)[C@H](Cc1cccnc1)NC(=O)[C@H](Cc1ccc(Cl)cc1)NC(=O)C(Cc1ccc2ccccc2c1)NC(C)=O)C(=O)N1CCCC1C(=O)N[C@H](C)C(N)=O)NCC` (some centres not stated) (Ac-[ξ2Nal][Phe(4-Cl)][3Pal][dS][dY][d(hArg(Et2))]L[hArg(Et2)][ξP][dA]-NH2), the Potency result in [1], in experiment [2], in experiment [3] and in experiment [4] was “inactive” in each case. Further, the Potency in experiment [9] is 1.21 µM (active); in [10], 857 nM (active).

On to `NCCCC(N)C(=O)O` (configuration not stated), for which the Potency result in experiment [1], in [2], in experiment [3] and in experiment [4] was “inactive” throughout.

As to `CO[C@@H]1[C@H](C)OC(O[C@H]2CC(Oc3cc4cc5c(c(O)c4c(O)c3C)C(=O)[C@@H](OC3C[C@@H](OC4C[C@H](OC6C[C@](C)(O)[C@@H](OC(C)=O)[C@H](C)O6)[C@@H](O)[C@H](C)O4)[C@H](O)[C@@H](C)O3)[C@H]([C@@H](OC)C(=O)[C@@H](O)[C@H](C)O)C5)O[C@@H](C)[C@H]2OC(C)=O)C[C@@H]1O` (some centres not stated), the Potency result in experiment [1], in experiment [2], in experiment [3], in experiment [4], in [7] and in experiment [11] was “inactive” throughout. In addition, the Potency in experiment [9] was 0.0215 µM (active); in [10], 48.2 nM (active).

For `Cc1cc(-c2ccc(N=Nc3c(S(=O)(=O)O)cc4cc(S(=O)(=O)O)cc(N)c4c3O)c(C)c2)ccc1N=Nc1c(S(=O)(=O)O)cc2cc(S(=O)(=O)O)cc(N)c2c1O`, the Potency result in [1], in experiment [2], in experiment [3] and in [4] was “inactive” throughout.

On to `C=C1C[C@@H]2CC[C@@]34C[C@H]5O[C@H]6[C@@H](O3)[C@H]3O[C@H](CC[C@@H]3O[C@H]6[C@H]5O4)CC(=O)C[C@@H]3[C@@H](OC)[C@@H](C[C@H](O)CN)O[C@H]3C[C@H]3O[C@@H](CC[C@@H]1O2)C[C@@H](C)C3=C`, for which the Potency result in [1], in experiment [2], in experiment [3], in [4] and in experiment [7] was “inactive” throughout. In addition, the Potency in experiment [9] is 0.221 µM (active); in [10], 111 nM (active). Also, the figures for the activity change, negative = inhibition in experiment [8] (at 11.3 µM (top of the series)) and in experiment [8] (at 57.1 µM (top of the series)) were -91.9% and -84.4%, respectively.

For `C=C1CCN([C@H](C)[C@](O)(Cn2cncn2)c2ccc(F)cc2F)CC1`, the Potency entry in experiment [1], in experiment [2], in experiment [3], in experiment [4] and in experiment [7] was “inactive” throughout.

Take `NCCNc1ccc(NCCN)c2c1C(=O)c1ccncc1C2=O`: the Potency in [1] was 11.2 µM (active); in experiment [9] it was 1.52 µM (active); in experiment [8] (setting [13]), 7.94 µM (active); in experiment [10] it was 3040 nM (active). Also, the Potency entry in experiment [2], in [3] and in experiment [4] was “inactive” each time.

As to `Nc1c(Br)cc(Br)cc1CNC1CCC(O)CC1` (configuration not stated), the Potency result in experiment [1], in experiment [2], in experiment [3] and in experiment [4] was “inactive” throughout.

`Cn1nnnc1SCC1=C(C(=O)O)N2C(=O)[C@H](NC(=O)C(O)c3ccccc3)C2SC1` (some centres not stated): the Potency result in experiment [1], in [2], in experiment [3], in experiment [4] and in [7] was “inactive” each time.

In the case of `Cc1cc(O)ccc1C(C)(C)C`, the Potency entry in [1], in experiment [2], in experiment [3], in experiment [4] and in experiment [7] was “inactive” each time.
